TEAD-YAP block – TEAD-YAP interaction inhibition; HEK-TIYL cells, TEAD-Gal4/YAP UAS-luciferase luminescence; 1.4% of 640,000 active; inhibition, % at 9.12 µM; in the data active means inhibition above about 32%;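 further: 0% = median of test compound wells and 100% = reference inhibitor wells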
FBW7 activator – activators of human E3 ligase FBW7; AlphaScreen FBW7–phospho-cyclin E peptide binding, activator screen; Q969H0; normalized activity (activation), % at 26.1 µM; 0.13% of 650,000 active; in the data active means normalized activity above about 1.9%;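 further: purified mutant Fbw7 with reduced substrate affinity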
Target sequence (Q969H0 whole entry, looked up): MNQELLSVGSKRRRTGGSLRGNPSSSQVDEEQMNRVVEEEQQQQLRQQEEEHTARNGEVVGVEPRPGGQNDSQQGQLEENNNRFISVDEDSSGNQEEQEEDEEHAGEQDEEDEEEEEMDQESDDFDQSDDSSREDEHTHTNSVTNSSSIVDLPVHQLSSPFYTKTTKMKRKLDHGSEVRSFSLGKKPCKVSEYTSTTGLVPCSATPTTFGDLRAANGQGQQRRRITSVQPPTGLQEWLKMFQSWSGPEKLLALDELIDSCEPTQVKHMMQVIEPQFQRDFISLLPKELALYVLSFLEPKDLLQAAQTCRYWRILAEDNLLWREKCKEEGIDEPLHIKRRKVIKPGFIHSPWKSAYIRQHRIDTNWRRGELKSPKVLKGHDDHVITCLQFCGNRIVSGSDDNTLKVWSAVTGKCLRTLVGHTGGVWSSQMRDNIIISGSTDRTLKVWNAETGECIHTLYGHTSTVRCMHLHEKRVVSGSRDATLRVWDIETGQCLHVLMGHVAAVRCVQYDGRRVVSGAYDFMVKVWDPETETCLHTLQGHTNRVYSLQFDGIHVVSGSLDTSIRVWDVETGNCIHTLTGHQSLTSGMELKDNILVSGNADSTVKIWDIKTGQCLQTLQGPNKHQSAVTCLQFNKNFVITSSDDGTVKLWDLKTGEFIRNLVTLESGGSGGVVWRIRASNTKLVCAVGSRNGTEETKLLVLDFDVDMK
GPR151 ag – activates the human receptor GPR151. activation, % at 11.2 µM. Q8TDV0. PathHunter beta-arrestin GPR151 cells, luminescence. 1% of 650,000 active; in the data active means activation above about 4.9%;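 further: 0% = median of compound wells and 100% = cells with positive control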
MITF inh – inhibitors of human MITF. AlphaScreen MITF homodimerization, bead proximity signal. inhibition, % at 2.6 µM. 0.91% of 650,000 active; in the data active means inhibition above about 50%;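 further: 0% = vehicle wells with protein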
* marks the source's active call; other numbers are inactive results; . = no result given. Hits are enriched below; roughly 3.5% of the tested compounds scored in any of these assays.

SMILES | TEAD-YAP block | FBW7 activator | GPR151 ag | MITF inh
Cc1ccc(C(=O)/C=C/Nc2ccccc2O)cc1 | 4 | 0 | -2 | -31
COc1ccccc1C(=O)OC1CC(C)N(C)CC1C (stereo not drawn) | -4 | 0 | 2 | 2
COc1ccc(C(=O)N2CCN(Cc3ccc(SC)cc3)CC2)cc1 | 43* | 0 | -2 | 37
CCOc1ccc(S(=O)(=O)NCc2ccco2)c(C)c1C | -9 | 0 | -1 | -1
Cc1sc2ncn(CC(=O)N3CCN(c4ccc(F)cc4)CC3)c(=O)c2c1S(=O)(=O)N1CCOCC1 | -7 | 0 | -1 | 26
Nc1nc2c(nc(N/N=C/c3ccc(O)cc3O)n2C2OC(CO)C(O)C2O)c(=O)[nH]1 (stereo not drawn) | -18 | 0 | -1 | -17
Oc1c(C(Nc2cccc(C(F)(F)F)c2)c2ccccn2)ccc2cccnc12 (stereo not drawn) | 27 | -1 | 3 | 51*
COC(=O)c1cc(NC(=O)C23CCC(C)(C(=O)C2=O)C3(C)C)cc(C(=O)OC)c1 (stereo not drawn) | 3 | 0 | 2 | 59*
CCCOc1c(Br)cc(/C=N/O)cc1OC | 5 | 0 | 0 | -12
Cc1ncc(CO)c(/C=N/NC(=O)c2ccc(C(C)(C)C)cc2)c1O | 83* | 0 | 0 | 15
COc1cccc(Nc2cc(N3CCCCC3C)c3noc4c3c2C(=O)c2ccccc2-4)c1 (stereo not drawn) | 6 | -1 | -1 | 69*
O=C(O)c1cccc(Nc2nc(-c3ccc(O)c(O)c3)cs2)c1 | 15 | 0 | 0 | 80*
Nc1ccc(NC2=C(N3CCCCC3)C(=O)c3ccccc3C2=O)cc1 | -1 | -1 | -1 | -6
COc1ccc(CC(=O)Nc2c3c(nn2C(C)(C)C)CS(=O)(=O)C3)cc1OC | . | . | 0 | -2
Cc1cc(OCC(=O)Nc2nccs2)ccc1C(C)C | 61* | 0 | -1 | -4
FC(F)(F)COc1nc(N2CCOCC2)nc(N2CCCC[C@H]2c2cccnc2)n1 | -6 | 0 | 1 | 4
Cc1ccc(NC(=O)C(=O)NCCCn2ccnc2)cc1C | -15 | 0 | 0 | 9
COC(=O)c1ccc(N2CCOCC2)c(NS(=O)(=O)c2ccc(OC)cc2)c1 | 58* | 0 | -1 | 7
O=C(O)CN1C(=O)c2cccc3c(Cl)cc(Br)c1c23 | 1 | 0 | 0 | 2
O=C(CC1CCCCN1S(=O)(=O)c1cccs1)NCCC1=CCCCC1 (stereo not drawn) | -5 | 0 | 1 | 5
O=C(CN1CCCc2ccccc21)N/N=C/c1ccco1 | 68* | 0 | -2 | -8
COc1ccc(Br)cc1C1C(C#N)=C(N)Oc2cc3c(cc21)OCO3 (stereo not drawn) | 47* | 0 | 0 | -14
Cc1cc(Cl)c(OCCCn2cncn2)c(Br)c1 | 0 | 0 | 0 | 4
O=C1NC(=O)N(c2ccc(F)cc2)C(=O)/C1=C/c1ccco1 | -1 | 0 | 1 | 73*
O=C1CSC(=S)N1CCCCCCN1C(=O)CSC1=S | -5 | 0 | 0 | -17
SMILES | TEAD-YAP block | FBW7 activator | GPR151 ag | MITF inh
O=c1oc2c(ccc3c(O)cccc32)c2c1CCCC2 | 45* | 1 | -2 | 13
Cc1ccc(/C=C(/C#N)C(=O)Nc2sc3c(c2C(N)=O)CCCC3)o1 | -15 | 0 | 0 | 11
COc1ccc(C)cc1NC(=O)CNC(=O)c1nn(-c2ccc(OC)c(OC)c2)c(=O)c2ccccc12 | 35* | 0 | 0 | -5
CCOc1ccccc1C(=O)NC1CC(=O)N(c2ccc(C)c(C)c2)C1 (stereo not drawn) | 43* | 0 | 0 | 14
Cc1cc(Cl)ccc1OC(C)C(=O)N1CCc2nncn2CC1 (stereo not drawn) | -7 | 0 | 1 | 11
COc1ccc(Nc2c3c4c(cccc4[nH]c2=O)C(=O)c2ccccc2-3)cc1 | 55* | 0 | 1 | 3
COc1cccc(-c2noc(C3CCCN(C(=O)c4c(OC)cccc4OC)C3)n2)c1 (stereo not drawn) | 63* | 0 | -1 | 10
Nc1nc(-c2ccc(N3CCOCC3)nc2)nc2c1ncn2C1CCCCC1 | -35 | 1 | -2 | 6
COc1ccc(C(=O)CSc2nc3scc(-c4ccccc4)c3c(=O)n2-c2ccccc2)cc1OC | -4 | 1.9* | 0 | 23
COc1cccc(OC)c1CN1CCC(C2(C)NC(=O)NC2=O)CC1 (stereo not drawn) | 0 | 0 | 0 | 8
COc1ccc(Cc2nnc(Nc3cccc(OC)c3)[nH]c2=O)cc1 | 57* | 0 | -1 | 14
COc1ccccc1-n1c(SCC(=O)Nc2nccs2)nnc1-c1cccnc1 | 56* | 0 | 0 | 0
COc1ccc(/C(O)=C2\C(=O)C(=O)N(CCN3CCNCC3)C2c2ccc(Cl)cc2)cc1 (stereo not drawn) | -2 | 0 | -2 | 14
COc1cccc(C2c3c(oc4ccc(C)cc4c3=O)C(=O)N2CCN2CCOCC2)c1 (stereo not drawn) | -18 | 0 | 1 | -6
CC(=O)C1=C(c2ccccc2)S/C(=C2/C(=S)C(C)(C)Nc3ccc(C)cc32)S1 | 7 | 0 | 0 | 57*
O=C(CN1C(=O)c2ccccc2S1(=O)=O)c1ccccc1 | 54* | 1 | -1 | 11
CCCNc1nc(-c2ccc(C(N)=O)cc2)nc2c1ncn2-c1ccccc1 | 52* | 0 | 1 | -7
CCC(Sc1nc2ccccc2c(=O)n1CC1CCC(C(=O)NCCc2ccccc2)CC1)C(=O)NCc1ccco1 (stereo not drawn) | -1 | 0 | 0 | 1
CCOC(=O)c1c(N)sc(C(=O)Nc2cccc(OC)c2)c1C | 52* | 0 | -8 | 18
O=C1C2C3CCC(O3)C2C(=O)N1c1cccc([N+](=O)[O-])c1 (stereo not drawn) | 0 | 0 | 1 | -8
COc1ccc(-c2nc(NCCCN3CCCC3=O)c3ncn(C(C)C)c3n2)cn1 | 17 | 0 | -2 | 10
Cc1ccc(/C=C/C(=O)c2ccc(O)cc2)cc1 | 47* | 0 | -2 | -1
CC(=O)Nc1ccc2c(c1)nc(CN1CCN(C(C)=O)CC1)n2C | -5 | 0 | -1 | -24
O=C(NC1c2ccccc2-c2ccccc21)c1cccc([N+](=O)[O-])c1 | 54* | 0 | -1 | -2
Nc1ncnc2c1ncn2[C@@H]1O[C@H](CO)[C@@H](O)[C@H]1O | -9 | 0 | 1 | -7
SMILES | TEAD-YAP block | FBW7 activator | GPR151 ag | MITF inh
CCOc1ccccc1NC(=O)C(=O)N/N=C/c1cccc(Cl)c1Cl | 8 | 0 | 0 | 3
Cc1ccccc1NC(=O)COc1ccccc1C=O | -13 | 0 | 0 | 2
COC(=O)c1nn(-c2ccc(F)c(Cl)c2)cc1O | -31 | 0 | 0 | 6
CC(C)(C)c1ccc(-c2noc(CCC(=O)NC3CCCC3)n2)cc1 | 64* | 0 | 1 | 8
CCc1c(C)nc(NC2CCN(C(=O)C3(c4ccc(OC)cc4)CC3)CC2)[nH]c1=O | 6 | 0 | 0 | -3
Cc1ccccc1Nc1sc(C(=O)c2ccc(Cl)cc2)c(N)c1C(=O)NCc1ccc(Cl)cc1 | -2 | 0 | 1 | 4
CCN(CC)c1nc2cc(OC)ccc2cc1C#N | 23 | 2.3* | -1 | -17
CCOc1ccc2c(c1)/C(=C1/SC(C(C)=O)=C(c3ccccc3)S1)C(=S)C(C)(C)N2 | 4 | 0 | -1 | 7
COc1ccc(-c2oc3ccccc3c(=O)c2OC)cc1OC | -9 | 0 | 0 | -16
CCC(=O)Nc1nc(C)c(-c2csc(Nc3ccc(OC)cc3)n2)s1 | 33* | 0 | -1 | 11

Compound activity as filed in PubChem BioAssay.
